Assay results published in PubChem BioAssay (NCI).
Where “and” joins values, the source holds several entries; their conditions need not be identical. Equal values may be shown once. Compounds without any hit were thinned out: in the full panel of roughly 83,000, 20% have a hit.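 A percent growth of 40 corresponds to 60% growth inhibition; 0 means no net growth; -100 means all cells died. Active threshold: below 10.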 Unmarked numbers belong to inactive results. Calls of active or inactive are those of the source.

tested on: MDA-MB-468 breast; assay: NCI-60 one-dose screen, 48 h (100 = growth as untreated, 0 = no growth, -100 = all killed); conditions: 10 µM unless noted

| SMILES | growth |
| --- | --- |
| O=C(/C=C/c1cccc(Cl)c1)c1ccccc1 | 82.8% and 74.6% |
| O=C(/C=C/c1sc(Cl)nc1Cl)c1ccc(F)cc1 | 40.9% |
| CCCCCC/C=C\CCCCCCCCOc1ccc(CCOP(=O)(O)OCC[N+](C)(C)C)cc1 | 85.5% |
| Cc1c(Cl)cccc1NS(=O)(=O)c1ccccc1 | 93.2% |
| COc1cc(/C=C/C(=O)/C=C/c2cc3ccc(Cl)cc3[nH]c2=O)ccc1O | 98.4% |
| O=C(CN1CCN(c2cc3c(cc2F)c(=O)c(C(=O)O)cn3C2CC2)CC1)Nc1ccc(Cl)cc1 | 86% and 91.1% |
| CC[C@]12C=CCN3CC[C@@]4(c5cc(NC(=O)CCC(=O)O[C@H]6CC[C@H]7[C@@H]8CC[C@H]9CC(=O)CC[C@]9(C)[C@H]8CC[C@]67C)c(OC)cc5N(C)[C@H]4[C@@](O)(C(=O)OC)[C@@H]1OC(C)=O)[C@@H]32 | 73% |
| Cc1cc(Cl)c2c(N(C)C)cccc2n1 | 77.4% |
| C#C[C@]1(O)CC[C@H]2[C@@H]3CC=C4c5nc(Nc6ncccn6)sc5CC[C@]4(C)[C@H]3CC[C@@]21C | 75.5% |
| CC(C)=CCc1c(O)c(CC=C(C)C)c2c(c1O)C(=O)C1=C[C@@H]3C[C@H]4C(C)(C)O[C@@](C/C=C(\C)C(=O)O)(C3=O)[C@@]14O2 | -45.1% (active) |
| O=S(=O)(Nc1ncccn1)c1ccc(Nc2ccc3nnc(-c4ccncc4)n3n2)cc1 | 103% |
| CCC(CC)C(=O)OC(C)COc1ccc(C(C)(C)C)cc1 (stereo not drawn) | 94.6% |
| COc1ccc(N/N=C/c2cn(-c3ccc(C(=O)O)cc3)nc2-c2cc3ccccc3oc2=O)cc1 | 107% |
| c1ccc(-c2cn3ccnc3c(-c3ccc4ncn(C5CCCCC5)c4c3)n2)cc1 | 45.6% |
| OCC1OC2C(NC(=S)N2c2ccccc2)C(O)C1O (stereo not drawn) | 94.6% |
| O=C1OC(c2ccccc2)=N/C1=C\c1ccc([N+](=O)[O-])cc1 | 94.6% |
| Cc1ccc2c(c1)CC(O)CC1C(=O)N(CCO)CC(=O)N21 (stereo not drawn) | 96% |
| Cc1ccc2[nH]c(=S)[nH]c(=O)c2c1 | 102% |
| CSc1nc2ccc(C)cc2cc1/C=C1/C=C(c2ccccc2)NC1=O | 49.1% |
| CCOC(=O)/C=C1\S/C(=N\Nc2cc(=O)[nH]c3ccc(OC)cc23)N(c2ccccc2)C1=O | 101% |
| Cc1[nH]c(C(=O)Nc2ccc(C(=O)NCCN)cc2OC(C)C)c(Cl)c1Cl | -43.6% (active) |
| c1ccc2c(c1)Cc1ccccc1N2CCN1CCCCC1 | 99.4% |
| Cn1ccnc1C(=O)/C=C/c1ccc(C(=O)Nc2ccccc2O)cc1 | -3.85% (active) |
| Cn1cc(-c2nn3c(=O)cc(-c4ccccc4)nc3s2)c2cc(F)ccc21 | 38.9% |
| N#C/C(=N\Nc1ccc(Cl)cc1)C(=O)C1CC1 | 27.1% |
| CCCCOc1nc2c(C)cccc2cc1-c1cc(-c2ccc(Cl)cc2)nc(-c2ccc(Cl)cc2)c1 | 102% |
| C[C@H]1c2cccc(O)c2C(O)=C2C(=O)[C@]3(O)C(O)=C(C(N)=O)C(=O)[C@@H](N(C)C)[C@@H]3[C@@H](O)[C@@H]21 | 41.8% |
| O=C(Nc1ccccc1C(=O)N/N=C(\c1ccccc1)c1ccccn1)c1ccc(F)cc1 | 5.1% (active) |
